Reference: PubChem BioAssay (NCI)
Compounds without any hit were thinned out: in the full panel of roughly 83,000, 20% have a hit.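 Single-concentration screen, 48 h exposure, 96-well plates. Endpoint: percent growth. Below 10 = active.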 Unmarked numbers belong to inactive results. Calls of active or inactive are those of the source.

test system: 786-0 renal; assay: NCI-60 one-dose screen, 48 h (100 = growth as untreated, 0 = no growth, -100 = all killed); details: 10 µM unless noted

Structure (SMILES) | growth
CCC1CCc2nc3sc(C(=O)Nc4ccccc4F)c(N)c3cc2C1 (stereo not drawn) | 91.4%
Cc1nn(-c2ccc(Cl)cc2)c(=O)n1CCOc1ccccc1Cl | 93.7%
COc1cc(/C=C2\CCCC3=C2NC(C)=NC3c2cc(OC)c(OC)c(OC)c2)cc(OC)c1OC (stereo not drawn) | 18%
c1ccc([P+](CCC[P+](c2ccccc2)(c2ccccc2)c2ccccc2)(c2ccccc2)c2ccccc2)cc1 | 92.5%
CC1=C(C#N)C(C)(C)C(C#N)=C(C)N1 | 105%
COc1cc(C(=O)OCCCCCCCCCCC[P+](c2ccccc2)(c2ccccc2)c2ccccc2)ccc1O | 5.62% (active)
Nc1c(C(=O)Nc2ccccc2)sc2nc3c(cc12)CCCCC3 | 15.7%
COc1cccc(C2CC(=O)Nc3c2c(C)nn3-c2nc3ccccc3[nH]2)c1OC (stereo not drawn) | 91.7%
COc1cc(C(=O)/C=C/c2cc(C(=O)c3cc(OC)c(OC)c(OC)c3)ccc2OC)ccc1N | 10.5%
COc1ccc(NC(=O)c2cc3ccccc3nc2Nc2cc(OC)c(OC)c(OC)c2)cc1 | 58%
O=S(=O)(O)CCl | 99.1%
O=C(CN1CCOCC1)Nc1ccc(-c2nc3ccccc3s2)cc1 | 101%
COc1cc(/C=C\c2cc(OC)c(OC)c(OC)c2)cc(N/C=C\C(=O)c2c[nH]c3ccccc23)c1OC | -5.56% (active)
CC(C)C[C@H](NC(=O)[C@@H](Cc1ccccc1)n1ccc(Nc2ccccc2)cc1=O)B(O)O | 17.2%
Cc1ccc2c(c1)C(=O)C(c1c(-c3[nH]c(=O)c4ccc(C)cc4c3O)c(O)c3ccccc3c1O)=NC2=O | 12.7%
C=CCn1c(C)nc2ccc(Nc3nc(Nc4ccc(F)cc4)nc4ccccc34)cc21 | 76.7%
COc1ccccc1CNCCCN1C(=O)c2ccc3c4c(ccc(c24)C1=O)C(=O)N(CCCNCCCCNCCCCN)C3=O | 23.3%
COc1ccc2c(c1)C(=O)/C(=C/c1ccc(O)cc1)O2 | 101%
COc1ccc(-c2cn[nH]c2-c2cc(OC)c3c(c2)OCO3)cc1 | 26%

Structure (SMILES) | growth
CCCCCCCCCCCCNC(=S)N/N=C/c1ccc(Cl)c(Cl)c1 | 106%
O=C1Nc2ccc(Br)cc2C1=N/C=c1\[nH]c(=O)/c(=C/c2ccc(Cl)cc2)s1 | 90.6%
O=C(CNc1c(Cl)cccc1Cl)Nc1ccc(-c2nc3ccccc3s2)cc1 | 24.1%
CCn1c(=O)c2c(=O)c3c4c(oc3oc2c2ccccc21)C(=O)c1ccccc1C4=O | 105%
CN1CCN(c2ccc3cc(-c4nc5ccccc5[nH]4)c(=O)oc3c2)CC1 | 105%
COc1ccc(OC)c(C(=O)c2oc3ccc(Br)cc3c2N)c1 | 38%
Cc1ccc(Cn2c(-c3nonc3N)nc3ccccc32)cc1 | 92.3%
Cc1ccc(S(=O)(=O)NCCCNc2nccc(-c3c(-c4ccccc4)nc4sccn34)n2)cc1 | 38.7%
COC1=CC(c2ccc[nH]2)=N/C1=C\c1[nH]c(C)c(C(=O)CCCCC(=O)Oc2ccc3c(c2)CCC2C3CC[C@]3(C)[C@@H](O)CC[C@@H]23)c1C (stereo partly drawn) | 66.1%
Cc1cccc(NC(=O)c2sc3nc4c(cc3c2N)CCC4)c1C | 42.7%
Nc1c(C(=O)Nc2c(Cl)cccc2Cl)sc2nc3c(cc12)CCCCC3 | 59.8%
COc1cc(OC)c(C(=O)/C=C/c2ccc(C(F)(F)F)cc2)c(OC)c1 | 45.4%
Cn1c(-c2nonc2NC(=O)c2ccc(F)cc2)nc2ccccc21 | 98.6%
CCOC(=O)C1=C(CSC(=S)N(C2CCCCC2)C2CCCCC2)N(C)C(=O)NC1c1ccccc1 (stereo not drawn) | 48.6%
COC12CC(=O)C(C(C)=O)=C(O)C1(C)c1c(O)c(C)c(O)c(C(C)=O)c1O2 (stereo not drawn) | 60.8%
COc1ccc(C2=CC(c3ccc(Oc4ccnc5cc(Cl)ccc45)c(OC)c3)c3c(nc(OC)[nH]c3=O)N2)cc1 (stereo not drawn) | 80.3%
COc1ccc(Cn2cc(COc3cc(/C=C/C(=O)c4cc(OC)c(OC)c(OC)c4)ccc3OC)nn2)cc1 | 81%
O=C(Nc1ccc(OCc2nnc(-c3ccc(Cl)cc3)o2)c(F)c1)Nc1ccc(Cl)c(Cl)c1 | 90%
O=C(CNc1ccc(Cl)cc1)Nc1ccc(-c2nc3ccccc3s2)cc1 | 27%
